# Results from PubChem BioAssay AID624377 (The Scripps Research Institute Molecular Screening Center, 2012).
# About 680 (0.19%) of roughly 360,000 compounds were called active. Many of the other results were omitted from the sample, so actives are more common in it than they were. Unmarked numbers belong to inactive results. Cut-off read from the data, not from the text of the source: active = inhibition above about 25%; inactive = the rest.
# Target: Arf-GAP with SH3 domain, ANK repeat and PH domain-containing protein 1 (Homo sapiens) (UniProt Q9ULH1)
# Assay: blockers of ASAP1-stimulated ARF1 GTP hydrolysis – biochemical, fluorescence polarization, primary screen (AID 624377);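 note: 0% = vehicle with enzyme and substrate and 100% = no enzyme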
# Conditions: GDP FP detection, at 16.5 µM, active compounds read high
# Sequence of Arf-GAP with SH3 domain, ANK repeat and PH domain-containing protein 1 (Homo sapiens) (Q9ULH1 325-724 limits assumed): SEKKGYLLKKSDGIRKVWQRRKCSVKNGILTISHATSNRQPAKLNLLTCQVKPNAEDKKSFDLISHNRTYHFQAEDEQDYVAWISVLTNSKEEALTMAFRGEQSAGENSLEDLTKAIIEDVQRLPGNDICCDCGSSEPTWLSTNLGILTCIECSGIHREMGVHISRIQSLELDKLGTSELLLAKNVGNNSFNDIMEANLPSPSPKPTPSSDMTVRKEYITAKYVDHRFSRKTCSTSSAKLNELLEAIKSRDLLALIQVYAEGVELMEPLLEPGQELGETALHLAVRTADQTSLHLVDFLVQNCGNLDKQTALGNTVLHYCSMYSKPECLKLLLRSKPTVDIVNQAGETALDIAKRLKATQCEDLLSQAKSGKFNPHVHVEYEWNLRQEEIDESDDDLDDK
row,Compound,inhibition
1,C=CCNc1nc(N)c(C(=C(C#N)C#N)c2ccccc2)s1,29.1% (active)
2,C=CCN=C1NC(c2ccccc2)C(C(=O)OC)=C(C)N1Cc1ccc(C(F)(F)F)cc1 (configuration not stated),9.79%
3,CCOC(=O)C1=C(C(=O)OCC)C2N(Cc3ccc(C#N)cc3)c3ccccc3[C@@]23C[C@@H](C(=O)OC)N(S(=O)(=O)c2ccc(F)cc2)C3=N1 (some centres not stated),12.3%
4,CC(C)(C)c1ccc(S(=O)(=O)NCC2CCN(C(=O)C(=O)c3cc4ccccc4o3)CC2)cc1,-6.17%
5,COC(=O)[C@]12C[C@H](CC(=O)NCCCCc3ccccc3)C(=O)N(Cc3ccc4c(c3)OCO4)C1=C[C@H](C(C)(C)C)O[C@@H]2C,-6.7%
6,OCCNc1nc(Nc2ccc(Cl)c(Cl)c2)nc2ccccc12,26% (active)
7,Nc1[nH]c(C(=O)c2ccc(Br)cc2)c(-c2ccc3c(c2)OCO3)c1C(=O)NCCc1c[nH]c2ccccc12,9.33%
8,CC1CCN(C(=O)c2ncn3c2C(=O)N[C@@H](C)C3)CC1,1.95%
9,O=C(CSc1nnnn1-c1ccc(O)cc1)c1ccc(F)cc1,1.74%
10,Nc1nc2c(ncn2[C@@H]2O[C@H](C(=O)N[C@H](Cc3ccccc3)C(=O)NCC3CCCCC3)[C@@H](O)[C@H]2O)c(=O)[nH]1,5.87%
11,COc1cccc(-c2cc(CNC(=O)[C@@H](Cc3ccccc3)NC(=O)[C@H]3O[C@@H](n4cnc(C(N)=O)n4)[C@H](O)[C@@H]3O)no2)c1,0.63%
12,CN1CCCCC(NC(=O)C(C)(C)C)C1=O (configuration not stated),-1.72%
13,CN(C)C(=O)N1CCN(C(=O)[C@@H](Cc2ccccc2)NC(=O)[C@H]2O[C@@H](n3ccc(N)nc3=O)[C@H](O)[C@@H]2O)CC1,-4.92%
14,OCCNCCOc1ccc(Cl)c(Cl)c1,-8.06%
15,COc1cc(/C=N/Nc2nn3cnnc3c3ccccc23)cc(OC)c1OC,27.1% (active)
16,CC(C)CNc1cccc2c1S(=O)(=O)N[C@H](CC(C)C)CO2,14.4%
17,CCCCCCCCN1C(=O)[C@@H](CC(=O)NCCCC)C[C@@]2(C(=O)OC)C1=C[C@H](C(C)(C)C)O[C@@H]2C,-1.77%
18,CCN1CCCC1CNC(=O)c1ccc2c(c1)NC(=O)/C(=C\c1ccccc1F)S2 (configuration not stated),-12.3%
19,COC(=O)c1sc(N2CCN(Cc3ccccc3)CC2)nc1N,6.27%
20,Cc1ccc2nc(-c3ccc(CN4CCC(n5cc(-c6ccccc6)[nH]c5=O)CC4)cc3)c(-c3ccccc3)nc2c1,9.24%
21,CC(=O)N1C[C@@H](CO)[C@@H](N(C)C(=O)C(C)(C)C)C[C@H]1c1ccccc1Br,-5.76%
22,CCOC(=O)/C=C/c1ccccc1O,8.09%
23,COc1ccc(C(CNC(=O)c2ccc(S(=O)(=O)Nc3ccccc3C)cc2)N2CCOCC2)cc1 (configuration not stated),1.23%
24,Brc1ccc(COCCc2cn(Cc3ccccc3)c3ccccc23)cc1,-1.81%

row,Compound,inhibition
1,COc1ccccc1C(=O)N1O[C@]23C=C[C@]14C[C@@H](O)CC[C@]4(C)C2CC[C@]1(C)[C@@H]([C@H](C)/C=C/[C@H](C)C(C)C)CC[C@H]13 (some centres not stated),6.77%
2,C[C@@H]1ON(C)[C@H]2C[C@H]3c4cc(N5CCOCC5)ccc4CCN3C[C@@H]12,11.7%
3,CCCCCCCCN1C(=O)[C@@H](CC(=O)NCc2ccccc2)C[C@@]2(C(=O)OC)C1=C[C@H](C(C)(C)C)O[C@@H]2C,4.65%
4,Cc1ccc(C)c(CN2CCC(CNC(=O)C3CCCN(c4ncnc5c4nc4n5CCCCC4)C3)CC2)c1 (configuration not stated),-4.48%
5,COc1ccc(/C=N/Nc2ncnc3sc4c(c23)CCCC4)cc1O,27.3% (active)
6,COC(=O)Cc1nnn2c1[C@H](C)[C@@H](OC)c1cc(Br)ccc1-2,8.77%
7,O=C(NN=Cc1ccco1)C(=O)Nc1ccc(Cl)c([N+](=O)[O-])c1,3.05%
8,CC(=O)Nc1cc(-c2ccc(N3CCN(C)CC3)cc2)cn2c(-c3ccc(F)cc3)cnc12,24.7% (active)
9,Cc1cccc(-n2ncc(Cl)c(Cl)c2=O)c1,24.7% (active)
10,CCCCOCC1CN(CCCC)S(=O)(=O)c2c(Oc3ccc(F)cc3)cccc2O1 (configuration not stated),-4.17%
11,N#Cc1cc([N+](=O)[O-])ccc1Oc1cccc(/C=N/NC(=O)c2ccc(Cl)cc2)c1,25.2% (active)
12,COC(=O)[C@]12C[C@H](CC(=O)N3CCN(C(=O)C4CC4)CC3)C(=O)N(Cc3ccc4c(c3)OCO4)C1=C[C@H](C(C)(C)C)O[C@@H]2C,-0.19%
13,CC(=NNC(=O)c1ccncc1)c1ccc(Cl)c(Cl)c1,-23.7%
14,CC(C)[C@@H](C)/C=C/[C@@H](C)[C@H]1CC[C@@H]2[C@]1(C)CCC1[C@]23C=C[C@]2(C[C@@H](O)CC[C@]12C)N(c1ccc([N+](=O)[O-])cn1)O3 (some centres not stated),7.77%
15,COC(=O)N1Cc2ccnnc2CC1c1ccccc1Br (configuration not stated),7.59%
16,OCCNc1nc2ccccc2n1-c1ncnc2sc3c(c12)CCC3,1.46%
17,O=C(N/N=C/c1cccc([N+](=O)[O-])c1)C1CC(=O)N(c2ccc(Br)cc2)C1 (configuration not stated),-8.22%
18,CCN1CCN(CCNC(=O)c2ccc3c(c2)NC(=O)/C(=C\c2ccc(OC)c(OC)c2)S3)CC1,25.9% (active)
19,COC(=O)c1ccc(NC(=O)C(C)N2C(=O)c3ccccc3C2=O)cc1 (configuration not stated),2.27%
20,COC(=O)C1=C(C(=O)OC)C2C=C(C(C)C)C1C(=O)C2(C)O (configuration not stated),-14.9%
21,O=C(C(=O)N1CCC(CNS(=O)(=O)Cc2ccccc2)CC1)c1cc2ccccc2o1,-10.9%
22,CCn1c2ccccc2c2cc(NC(=S)N3CCOCC3)ccc21,-2.05%
23,C[C@H](O)[C@@H]1CN2CCc3ccc(-c4ccc5c(c4)OCO5)cc3[C@@H]2C[C@@H]1N(C)C(=O)C1CCCCC1,-4.95%
